Each structure is given as a SMILES string. Records with an inconclusive call do not appear. A call without a number means that no potency is given here. The source made the active and inactive calls. Calls follow the shape of the dose curve; as a rule, active = well fitted activation curve with a large enough effect in the repeat runs; inconclusive = weak or mixed curves; inactive = flat fitted curve, though single readings scatter.
Potency is read from the fitted curve at half-maximal effect.

A short description of the test: A CellTox Green Cytotoxicity Assay to monitor cytotoxicity in HepG2 cells - 40 hour (AID 1224879). Also: nearly all actives have a fitted effect of over 40% in size. The settings on record: CellTox Green fluorescence; series mostly up to 76.8 µM. An excerpt:
National Center for Advancing Translational Sciences [NCATS]
NIH Chemical Genomics Center [NCGC]
U.S. Environmental Protection Agency [EPA]
National Institutes of Environmental Health Sciences [NIEHS]
National Toxicology Program [NTP]
Cell-based models are critical for drug discovery. Determining the natural cytotoxic effects resulting from test compounds is an essential research activity. A CellTox Green Cytotoxicity Assay to monitor cytotoxicity in real time of continues cell culture during 40 hours of the compound treatment was used to screen Tox21 10K library compounds in HepG2 cells. CellTox Green Cytotoxicity Assay is a nonlytic, homogeneous, biofluorescent method to measure cytotoxicity in cell culture after experimental manipulation. The assay system uses a proprietary asymmetric cyanine dye that is excluded from viable cells but preferentially stains the dead cell's DNA. […] Viable cells produce no appreciable increases in fluorescence. Therefore, the fluorescence signal produced by the binding interaction with dead cell DNA is proportional to cytotoxicity.
The mixture of HepG2 cell suspension and reagents were dispensed at 600cells/6 ul/well in 1536-well tissue culture treated black solid bottom plates using a Multidrop dispenser. After the assay plates were incubated at a 37 C/5% CO2 incubator for 5 hours, 23 nL of compounds dissolved in DMSO, positive and negative controls was transferred to the assay plate by a pintool work station. The plates were incubated at 37 C for 40 hours. The fluorescence intensity were measured at 0h, 8h, 16h, 24h, 32h and 40h time points using ViewLux plate reader during compound treatment.
Consider `COCCCN1CCC(NC(=O)c2cc(Cl)c(N)c3c2OCC3)CC1`, for which the Potency entry is “inactive”. With `OC(C#CCN1CCCC1)(c1ccccc1)c1ccccc1`, the Potency result is “inactive”.

Consider `CCOc1ccc(O)cc1`, for which the Potency entry is “inactive”. The value for `O=C(O)CC(=O)C(=O)O` was “inactive”; that for `Nc1ncn([C@H]2C[C@H](O)[C@@H](CO)O2)c(=O)n1` was “inactive”.

`CC(C)CC(=O)C1C(=O)c2ccccc2C1=O`: the Potency entry was “inactive”. The value for `O=C(O)c1ccccc1Cl` was “inactive”; that for `CCC(=O)O[C@]1(C(=O)CCl)[C@@H](C)C[C@H]2[C@@H]3CCC4=CC(=O)C=C[C@]4(C)[C@@]3(F)[C@@H](O)C[C@@]21C` was “inactive”. The value for `O[C@@H](COc1cccc2ncccc12)CN1CCN(C2c3ccccc3[C@@H]3[C@H](c4ccccc42)C3(F)F)CC1` (stereo not given in full) was “inactive”; that for `CCCCCCCCCCCC(=O)OC[C@@H](O)[C@H]1OC[C@H](OCCO)[C@H]1OCCO` was “inactive”. With `Cc1ccccc1S(=O)(=O)O`, the Potency result was “inactive”.

Take `C[C@H](CCC(=O)O)[C@H]1CC[C@H]2[C@@H]3CC[C@@H]4C[C@H](O)CC[C@]4(C)[C@H]3C[C@H](O)[C@]12C`: the Potency result is “inactive”.

On to `O=C(O)C(S)C(S)C(=O)O` (stereo not given), for which the Potency entry is “inactive”. Turning to `CN1C[C@H]2c3ccccc3Oc3ccc(Cl)cc3[C@@H]2C1`, the Potency was 26.8 µM (active).

Consider `COC(=O)c1ccc(I)cc1S(=O)(=O)NC(=O)Nc1nc(C)nc(OC)n1`, for which the Potency result was “inactive”. The value for `O=C(O)C1(C(=O)Nc2ccc(Cl)cc2Cl)CC1` was “inactive”. The value for `CCO[C@H](Cc1ccc(OCCc2ccc(OS(C)(=O)=O)cc2)cc1)C(=O)O` was “inactive”; that for `CCCCO` was “inactive”; that for `CN(C)CCCN1c2ccccc2Sc2ccccc21` was 23.9 µM (active). Take `CCOC(=O)NCCOc1ccc(Oc2ccccc2)cc1`: the Potency entry is “inactive”. The value for `Cc1c(N)cccc1[N+](=O)[O-]` was “inactive”; that for `C=C(C)C(=O)OCC` was “inactive”; that for `O=C(O)c1ccc(-n2nc(-c3ccccc3O)nc2-c2ccccc2O)cc1` was “inactive”.

Regarding `C#CCN(C)CCCOc1ccc(Cl)cc1Cl`, the Potency was 6.01 µM (active). For the compound `N=c1ccn2c(n1)O[C@H]1[C@H](O)[C@@H](CO)O[C@H]12`, the Potency is 54.9 µM (active). The value for `CN1CCC(=C2c3ccccc3Sc3ccccc32)CC1` was 23.9 µM (active); that for `C=C(C)C(=O)OCCO` was “inactive”; that for `CC(C)O.CC(C)O.CCOC(=O)/C=C(\C)O.CCOC(=O)/C=C(\C)O.[Ti]` was “inactive”. Regarding `C/C=C/C=C/CO`, the Potency result was “inactive”.

With `CCCCCC[C@@H](O)C/C=C\CCCCCCCC(=O)OC`, the Potency result was “inactive”.

With `COc1cccc(N(C)C(=S)Oc2ccc3c(c2)CCCC3)n1`, the Potency result is “inactive”. Turning to `CCC(Cl)CCC(Cl)C(Cl)CC(Cl)C(Cl)C(Cl)CCl` (stereo not given), the Potency entry is “inactive”.

Turning to `COc1cc(Cl)ccc1Oc1ccc(Cl)cc1Cl`, the Potency result was “inactive”.

Turning to `CCCCCCCCCCCCCCOS(=O)(=O)O`, the Potency is 34.7 µM (active). On to `CCCCc1nc2cccnc2n1Cc1ccc(-c2ccccc2-c2nnn[nH]2)cc1`, for which the Potency result was “inactive”. The value for `Nc1ccc([N+](=O)[O-])c(C(F)(F)F)c1` was “inactive”; that for `C=C(C)C(=O)OCCOCC` was “inactive”.

On to `O=C(O)c1ccco1`, for which the Potency entry is “inactive”. As to `Cc1oc(-c2ccccc2)nc1CCOc1cccc2c1ccn2CCC(=O)O`, the Potency entry was “inactive”. Turning to `CC(=O)OC[C@H]1O[C@@H](n2ncc(=O)[nH]c2=O)[C@H](OC(C)=O)[C@@H]1OC(C)=O`, the Potency entry is “inactive”.

For the origin of these results see PubChem BioAssay (Tox21).
